Test results from PubChem BioAssay AID778 (Sanford-Burnham Center for Chemical Genomics, 2007).
Hit rate of the full screen: of about 96,000 compounds, about 20,000 (21%) were called active. Not all results are given here. Values without a mark were called inactive.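 Rule for the calls: active = CYP2C19 inhibition above a set limit at 5 µM in the primary screen (cut at about 50% in these data); inactive = the rest.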

Biological target: Cytochrome P450 2C19 (Homo sapiens) (UniProt P33261)
Test: blockers of cytochrome P450 2C19 activity – biochemical, luminescence, ADME assay, primary screen (AID 778);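 note: plate controls were negative control wells for no effect and 2.5 mM tranylcypromine positive control for full effect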
Conditions: CYP2C19 Supersomes, luciferin-H EGE luminescence, 30 min; at 5 µM; hits give high values

Sequence of Cytochrome P450 2C19 (Homo sapiens) (P33261 whole entry, looked up): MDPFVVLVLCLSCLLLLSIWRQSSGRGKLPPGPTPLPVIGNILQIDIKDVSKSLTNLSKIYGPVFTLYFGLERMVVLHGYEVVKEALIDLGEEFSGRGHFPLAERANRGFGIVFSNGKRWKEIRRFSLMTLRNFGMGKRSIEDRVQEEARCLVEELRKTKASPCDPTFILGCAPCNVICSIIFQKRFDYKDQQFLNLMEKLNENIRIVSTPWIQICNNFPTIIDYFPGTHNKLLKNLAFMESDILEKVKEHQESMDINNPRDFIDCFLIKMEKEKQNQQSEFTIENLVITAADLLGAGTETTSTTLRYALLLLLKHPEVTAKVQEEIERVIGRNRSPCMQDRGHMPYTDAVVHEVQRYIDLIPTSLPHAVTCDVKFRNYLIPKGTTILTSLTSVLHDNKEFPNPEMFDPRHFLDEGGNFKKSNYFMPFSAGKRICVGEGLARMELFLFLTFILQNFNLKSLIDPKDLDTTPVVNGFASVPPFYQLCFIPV

Going from CN1CCCc2cc(C#N)c(=O)[nH]c21 to CC(=O)c1cc(C#N)c(SCC(=O)C(C)(C)C)nc1C, the inhibition rises from 10.9% to 34.4%.

First: Fc1ccc(OCc2nn3c(Cn4nnc5ccccc54)nnc3s2)cc1
Second: Cc1ccc(C(=O)CSc2nnc(Cn3nnc4ccccc43)n2C)cc1
The inhibition of the first is higher: 26.6% for the first, 13.9% for the second.

Going from CCc1cc2c(=O)c(-c3ccon3)c(N)oc2cc1OC to CCn1c(NCCc2ccc(OC)c(OC)c2)nc2c1c(=O)n(C)c(=O)n2C, the inhibition rises from 1.3% to 1.8%.

Going from COc1ccc(C(=O)N2CCC(C(=O)Nc3cccc(C)c3)CC2)cc1OC to COc1ccccc1CNC(=O)C1CCN(c2nc3ccccc3o2)CC1, the inhibition rises from -3.6% to 3.5%.

Compared with COc1ccccc1Cn1c(=S)[nH]c2cc(C(=O)N3CCN(C)CC3)ccc2c1=O, COc1ccc(OC)c(CNC(=O)C2CCCN(c3nc4ccccc4o3)C2)c1 (configuration not stated) is higher in inhibition: -10.4% for the first, 17.2% for the second.

Going from O=C(NCCc1ccco1)c1nn(Cc2ccccc2)c(=O)c2ccccc12 to O=C(CCc1ccccc1)NCc1cccnc1, the inhibition rises from -8.3% to 18.2%.

Compared with COCc1cc(C)nc(Nc2cc(C)ccc2C)c1C#N, Cc1ccc(-n2nc(N)c3c(=O)oc(N(C)C)nc32)cc1 is lower in inhibition: 19.8% for the first, 17.8% for the second.

Compared with Cc1cc(C(C)(C)C)oc1C(=O)N(CC(=O)NC1CCCC1)Cc1ccc(Cl)cc1, Cc1ccc(S(=O)(=O)NCC(=O)N(CC(=O)NC2CCCCC2)Cc2ccco2)cc1 is higher in inhibition: -5.1% for the first, 15.5% for the second.

Compared with CC(C)(CNC(=O)c1cc(=O)[nH]c2ccccc12)N1CCOCC1, COC(=O)c1[nH]c2ccccc2c1NC(=O)CN1CCCc2ccccc21 is higher in inhibition: 4.2% for the first, 26% for the second.

First: CCOC(=O)c1[nH]c2ccccc2c1N=C(C)N(CC)CC
Second: CCN(CC)P(=O)(/C(Cl)=C\Nc1c(C)n(C)n(-c2ccccc2)c1=O)N(CC)CC
The inhibition of the first is lower: -9.4% for the first, -1.6% for the second.

Going from Cc1cc(C)cc(NC(=O)CSCc2cnn(-c3ccccc3)c2-n2cccc2)c1 to O=C(NCCC1=CCCCC1)C1CCN(Cc2cnn(-c3ccccc3)c2-n2cccc2)CC1, the inhibition falls from 47.5% to 25.4%.

Compared with CCCn1nnc2sc3c(c2c1=O)CCC(C)C3 (configuration not stated), CC1(C)CN=C(N2CCN(c3ncnc4sc5c(c34)CCCC5)CC2)S1 is higher in inhibition: 28.3% for the first, 32% for the second.

First: CCN(CC)CCN1C(=O)C(=O)/C(=C(/O)c2cnn(-c3ccccc3)c2C)C1c1cccs1 (configuration not stated)
Second: Cn1c(=O)n(CCc2ccccc2)c(=O)c2c1nc1n2CCCN1c1ccccc1
The inhibition of the first is lower: -2% for the first, 14.9% for the second.

Going from C=CCOc1ccc(Cl)cc1CNCCCN1CCOCC1 to CCOc1ccc2[nH]c(=O)c(C(c3nnnn3CCOC)N3CCOCC3)cc2c1 (configuration not stated), the inhibition rises from 5.8% to 11.5%.

First: O=C1CC(Sc2ncn[nH]2)C(=O)N1c1ccccc1 (configuration not stated)
Second: COc1ccccc1C(=O)Oc1ccc(N2C(=O)CCC2=O)cc1
The inhibition of the first is higher: 14.1% for the first, -7.5% for the second.

Compared with O=C(O)CSCc1nc2ccccc2s1, O=C(O)CCCCc1nc2ccccc2s1 is higher in inhibition: -10.2% for the first, -6.9% for the second.

First: CCCc1nnc(NC(=O)CN2C(=O)c3ccccc3S2(=O)=O)s1
Second: COC(=O)Nc1ncc(CN2C(=O)c3ccccc3C2=O)s1
The inhibition of the first is lower: -6.6% for the first, 8.1% for the second.

Going from C/C(=N\NS(=O)(=O)c1cccc([N+](=O)[O-])c1)c1cc2ccccc2o1 to COc1ccc(S(=O)(=O)NC(CC(=O)NCc2ccccc2OC)c2ccco2)cc1 (configuration not stated), the inhibition rises from 8.6% to 38.2%.

First: Cc1[nH]nc(-c2ccc(OCc3cnn(-c4ccccc4)c3)cc2O)c1Oc1ccc(Cl)cc1
Second: COc1ccc(C(=O)Cc2cnn(-c3ccccc3)c2)c(O)c1
The inhibition of the first is lower: 20.9% for the first, 24.9% for the second.

Compared with COc1cc(C2C(C(=O)Nc3ccccc3OC)=C(C)Nc3ncnn32)ccc1O (configuration not stated), COc1ccc(N2CC(C)Cn3c2nc2c3c(=O)n(Cc3ccccc3F)c(=O)n2C)c(OC)c1 (configuration not stated) is lower in inhibition: -5% for the first, -10.2% for the second.

First: COc1ccc(NC(=O)Nc2cccc3cccnc23)cc1
Second: COc1ccc(NC(=O)C2CCCN(S(=O)(=O)c3cccc4cccnc34)C2)cc1 (configuration not stated)
The inhibition of the first is higher: 31% for the first, 17.5% for the second.

Compared with CC(C)NC(=O)CCCn1c(=S)[nH]c2cc3c(cc2c1=O)OCO3, Cn1c(C(=O)NCCc2ccsc2)cc2c(=O)n(C)c3ccccc3c21 is higher in inhibition: -9.6% for the first, 11.7% for the second.

First: COc1ccc(SCc2noc(C(=O)NCC3CCCO3)c2C(=O)O)cc1 (configuration not stated)
Second: Cc1cccc(N2CCN(C(c3ccccc3)c3nnnn3CC3CCCO3)CC2)c1C (configuration not stated)
The inhibition of the first is lower: 11.5% for the first, 12.7% for the second.

First: COC(C)(C)[C@]12CC(O)(C(C)C)ON1[C@H]1CCCCC1N2O (some centres not stated)
Second: CC(C)C(NC(=O)OCc1ccccc1)C(=O)OCC(=O)N1C(C)CCCC1C (configuration not stated)
The inhibition of the first is lower: 7% for the first, 40.3% for the second.

Going from Cn1ncc2c(Nc3cccc4ccccc34)ncnc21 to COc1ccc2ccccc2c1CNCc1ccccn1, the inhibition rises from 12.9% to 15.9%.

Compared with O=C(c1ccco1)N1CCN(C(=O)C2CCCN(S(=O)(=O)c3cccc4nsnc34)C2)CC1 (configuration not stated), O=C(O)C1CCCN(S(=O)(=O)c2cccc3cccnc23)C1 (configuration not stated) is lower in inhibition: 1.6% for the first, -11.3% for the second.

Going from CC(=O)c1cccc(NC(=O)C2CCCN2S(=O)(=O)c2cccc3nsnc23)c1 (configuration not stated) to O=C(CCC(=O)N1CCN(S(=O)(=O)c2ccccc2)CC1)NC1CCCc2ccccc21 (configuration not stated), the inhibition falls from 22.5% to 17.7%.

First: O=C(COc1ccc(F)cc1)N(CC1=CCS(=O)(=O)C1)c1ccccc1
Second: CCOC(=O)CSc1nnc(CNC(=O)c2ccco2)n1-c1ccc(F)cc1
The inhibition of the first is lower: -5.1% for the first, -4.9% for the second.

First: Cc1ccc(C2NC(=S)NC3=C2N2CCC3CC2)cc1 (configuration not stated)
Second: Cc1cc(N2CCCC2)n2nc(C)c(-c3ccccc3)c2n1
The inhibition of the first is higher: -8.9% for the first, -17.7% for the second.

First: N#CCCN1CCN(S(=O)(=O)c2ccc(S(=O)(=O)NC3CC3)cc2)CC1
Second: CCCS(=O)(=O)N1CCCC(C(=O)NCCN2CCCCC2C)C1 (configuration not stated)
The inhibition of the first is lower: -21.3% for the first, -13.4% for the second.

Compared with CC(=O)OC(C(=O)NCCc1ccccc1)c1cccnc1 (configuration not stated), CC(C)CC[n+]1ccn(C2=C([O-])c3ccccc3C(=O)/C2=N\S(=O)(=O)c2ccccc2)c1 is higher in inhibition: 0% for the first, 7.8% for the second.

Compared with CCN1C(=O)c2cccc3c(N)ccc1c23, CCSc1nc(C)nc2c1oc1ccccc12 is lower in inhibition: 23.7% for the first, 15.2% for the second.

First: COc1ccccc1C(=O)NN1C(=O)C2C3C=CC(O3)C2C1=O (configuration not stated)
Second: Nc1nonc1-c1nc2ccccc2n1CCC(=O)O
The inhibition of the first is lower: -6.1% for the first, -2.5% for the second.

Compared with COc1ccc(-n2c(SCC(=O)OC(C)C)nnc2-c2ccccn2)cc1, CCn1c(SCC(=O)c2ccc3ccccc3c2)nnc1-c1cccs1 is higher in inhibition: 12% for the first, 15.7% for the second.

First: Cn1c(SCC(=O)c2cccs2)nnc1-c1ccco1
Second: COc1ccc(-c2cn3ccsc3n2)cc1
The inhibition of the first is higher: 42.3% for the first, 14.3% for the second.

Going from CCS(=O)(=O)Nc1cc(C(=O)OC)ccc1C(=O)OC to CC(C)c1ccc(NS(=O)(=O)c2cn(C)c(=O)n(C)c2=O)cc1, the inhibition falls from 49.8% to 34%.

First: COCc1[nH][nH]c(=O)c1C=Nc1ccc(F)cc1F
Second: CC(C)C(c1nnnn1C1CCCC1)N1CCN(c2ccccc2F)CC1 (configuration not stated)
The inhibition of the first is lower: -10.3% for the first, 8% for the second.

First: CCNc1nc(NCC)nc(N(C)n2cnnc2)n1
Second: Nc1ccc(-c2nnc(-c3ccc(-c4ccccc4)cc3)o2)cc1
The inhibition of the first is lower: -6% for the first, 25.3% for the second.

With COc1cc(C(=O)N2CCN(C/C=C/c3ccccc3)CC2)cc(OC)c1C the inhibition was 68.8% (active).
In the case of CCOC(=O)c1ccc(COC(=O)c2cc(=O)[nH]c3ccccc23)o1, the inhibition is reported as 69.5% (active).
CC(=O)Nc1ccc(NC(=O)CSCc2cnn(-c3ccccc3)c2-n2cccc2)cc1 was tested, and the inhibition was 92.4% (active).
With COc1ccccc1OCc1nc2ccccc2s1 the inhibition was 97.6% (active).
For C/C(=N\NS(=O)(=O)c1ccc(Br)cc1)c1cccs1, the inhibition was 69.6% (active).
With Cc1cc(O)cc(O)c1C(=O)Cc1cnn(-c2ccccc2)c1 the inhibition was 56.7% (active).
With COc1cc(C2C3C(=O)N(c4ccccc4)C(=O)C3ON2c2ccccc2)ccc1O (configuration not stated) the inhibition was 58.5% (active).
In the case of Cc1ccccc1N1C(=O)C2ON(c3ccccc3)C(c3ccncc3)C2C1=O (configuration not stated), the inhibition is reported as 94.6% (active).
For Cc1cccc(N2CC(C)Cn3c2nc2c3c(=O)n(CC(=O)OCc3ccccc3)c(=O)n2C)c1 (configuration not stated), the inhibition was 66.5% (active).
In the case of CC1CCCCC1NC(=O)C1CCCN1S(=O)(=O)c1cccc2nsnc12 (configuration not stated), the inhibition is reported as 69.3% (active).
For O=C(Nc1nccs1)C1CCCN1S(=O)(=O)c1cccc2cccnc12 (configuration not stated), the inhibition was 54.2% (active).
O=C(CC(NS(=O)(=O)c1ccc(Cl)cc1)c1ccco1)NC1CCCC1 (configuration not stated) was tested, and the inhibition was 62.5% (active).
For CCC(Oc1ccccc1)C(=O)NCc1cccnc1 (configuration not stated), the inhibition was 67.7% (active).
In the case of COc1ccccc1C(=O)C(O)c1ccccc1OC (configuration not stated), the inhibition is reported as 55.8% (active).
In the case of CCn1c(SCC(=O)c2ccc(Cl)s2)nnc1-c1cccs1, the inhibition is reported as 94.2% (active).
For CCn1c(Cc2cccs2)nnc1SCC(=O)c1ccc(C)cc1, the inhibition was 94.1% (active).
With Cc1ccc(-n2c(Cc3cccs3)nnc2SCC(=O)OC(C)C)cc1 the inhibition was 98.1% (active).
In the case of COc1ccc(C(c2nnnn2C2CCCCC2)N2CCN(c3ccccc3F)CC2)cc1 (configuration not stated), the inhibition is reported as 80.6% (active).
In the case of COc1ccc(N2CCN(C(c3cc4ccc(C)cc4[nH]c3=O)c3nnnn3C3CCCC3)CC2)cc1 (configuration not stated), the inhibition is reported as 54.4% (active).
With Nc1ccc(-c2sc(N)nc2-c2ccccc2)cc1 the inhibition was 61.8% (active).
CCc1ccc(CNC(=O)C2CCCN(c3nc4ccccc4o3)C2)cc1 (configuration not stated) was tested, and the inhibition was 65.8% (active).
